As a reminder, the inhibition is the drop in the measured response relative to a control, in per cent.

The structures appear in SMILES notation. Values joined by “and” are separate entries in the source; they are usually repeats but may differ in a detail not shown here. Equal entries are not always repeated. About 910 (0.41%) of roughly 220,000 compounds were called active.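 How the source made its calls: active means primary inhibition above the hit cutoff, then over 50% inhibition at one or more dose response concentrations (cut at about 23% in these data, passing the limit was not always enough); inconclusive means conflicting primary data, or primary hits not chosen for dose response; inactive means low primary inhibition, or under 50% at every dose.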 The list comes from a sample in which actives are over-represented; it also holds similar structures and randomly drawn compounds. Measured potencies and affinities stand elsewhere. Some compounds were tested as several samples or in several runs, with calls that do not always agree.

Aminopeptidase N (Plasmodium falciparum (isolate 3D7)), sequence (O96935 whole entry, looked up): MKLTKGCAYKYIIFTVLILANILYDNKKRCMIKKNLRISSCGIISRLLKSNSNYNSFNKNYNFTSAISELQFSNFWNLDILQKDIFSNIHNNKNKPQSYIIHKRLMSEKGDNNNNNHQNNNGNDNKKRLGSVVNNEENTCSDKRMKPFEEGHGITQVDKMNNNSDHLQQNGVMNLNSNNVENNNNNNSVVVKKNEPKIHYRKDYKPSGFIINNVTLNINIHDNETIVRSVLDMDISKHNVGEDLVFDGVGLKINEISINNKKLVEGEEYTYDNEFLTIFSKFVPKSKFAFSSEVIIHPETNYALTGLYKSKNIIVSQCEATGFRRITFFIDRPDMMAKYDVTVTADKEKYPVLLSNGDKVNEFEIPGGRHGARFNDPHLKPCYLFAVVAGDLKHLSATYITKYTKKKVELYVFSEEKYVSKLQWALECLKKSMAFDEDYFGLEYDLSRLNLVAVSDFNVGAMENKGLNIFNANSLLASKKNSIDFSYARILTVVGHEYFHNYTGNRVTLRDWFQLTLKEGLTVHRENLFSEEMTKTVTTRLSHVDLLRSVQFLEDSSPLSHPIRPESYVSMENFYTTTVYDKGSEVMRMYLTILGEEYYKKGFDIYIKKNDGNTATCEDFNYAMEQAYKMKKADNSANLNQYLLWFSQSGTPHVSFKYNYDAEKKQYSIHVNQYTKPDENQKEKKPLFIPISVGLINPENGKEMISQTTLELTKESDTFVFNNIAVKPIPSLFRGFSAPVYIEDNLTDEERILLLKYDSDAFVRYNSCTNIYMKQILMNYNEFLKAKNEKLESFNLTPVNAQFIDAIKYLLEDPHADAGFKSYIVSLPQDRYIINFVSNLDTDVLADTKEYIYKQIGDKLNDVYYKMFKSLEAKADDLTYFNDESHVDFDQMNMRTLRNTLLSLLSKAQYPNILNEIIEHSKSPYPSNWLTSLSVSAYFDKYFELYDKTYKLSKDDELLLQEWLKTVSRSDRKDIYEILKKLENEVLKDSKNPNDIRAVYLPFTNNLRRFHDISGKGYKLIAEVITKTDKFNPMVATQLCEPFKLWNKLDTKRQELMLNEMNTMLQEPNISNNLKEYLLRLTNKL

This test has as its target Aminopeptidase N (Plasmodium falciparum (isolate 3D7)) (UniProt O96935). As to the kind of experiment: P. falciparum M1AAP inhibitors, biochemical, fluorogenic H-Leu-NHMec substrate, 1536-well (AID 1445).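 Further: plate controls were DMSO full reaction for no effect and no enzyme background for full effect.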 The conditions noted are these: recombinant M1AAP, H-Leu-NHMec fluorogenic kinetic assay; at 30 µM; stronger effect = higher value.
As to `CCOC(=O)C(O)(c1cn(C)c2ccccc12)C(F)(F)F` (stereo not given), the inhibition is 25.5% (active).
Under `CC1CN=C(Nc2ccc(F)c(Cl)c2)S1` (stereo not given) stands -0.44% (inactive); under `CCCCn1c(O)c(C(C)=NCc2ccc3c(c2)OCO3)c(=O)[nH]c1=O`, -11.8% (inactive).
As for `CCCCOCCCn1c(N)c(C(=O)OCCOC)c2nc3ccccc3nc21`, the figure is 19.1% (inactive).
Under `COCCCn1c(N)c(C(=O)OCCOC)c2nc3ccccc3nc21` stands 27.6% (active); under `CCCCn1c(N)c(C(=O)OCCOC)c2nc3ccccc3nc21`, 17.7% (inactive).
Take `O=C1Nc2ccccc2C1Cc1nc2ccccc2c(=O)n1-c1ccccc1` (stereo not given): the inhibition was -1.31% (inactive).
As for `C=CCNC(=O)c1c(N)n(Cc2ccco2)c2nc3ccccc3nc12`, the figure is 24.2% (active).
As for `COC(=O)C(O)(c1cn(C)c2ccccc12)C(F)(F)F` (stereo not given), the figure is -1.11% (inactive).
As for `CCOC(=O)c1nc2ccccc2c(=O)n1-c1cccc(C)c1`, the figure is 0.05% (inactive).
`CC(=O)c1cccc(NC2=NCC(C)S2)c1` (stereo not given): the inhibition was 24.8% (active).
As for `CCC(=O)N1N=C2C3CCN(CC3)C2C1c1ccccc1` (stereo not given), the figure is 0.59% (inactive).
Under `CC(=NCCN1CCOCC1)c1c(O)n(C2CCCCC2)c(=O)[nH]c1=O` stands -4.11% (inactive).
Under `CC(C)(C)OC(=O)c1c(N)n(Cc2ccco2)c2nc3ccccc3nc12` stands 8.25% (inactive).
In the case of `O=c1[nH]c(=O)n(Cc2ccco2)c(O)c1C=NC1CC1`, the inhibition was 2.96% (inactive).
As for `CCC(=NCC1CCCO1)c1c(O)n(-c2ccccc2C)c(=O)[nH]c1=O` (stereo not given), the figure is 6.89% (inactive); as for `CCOC(=O)C(O)(c1ccc(N=c2ccccn2C)cc1)C(F)(F)F` (stereo not given), 6.08% (inactive); as for `COc1ccc2c(c1)c(C(=O)O)c(C)n2C(C)C`, 1.69% (inactive).
On to `Cc1cccc(N2CCc3c2nc2ccccc2c3N)c1`, for which the inhibition is 25.6% (active) and 6.14% (inactive).
Take `c1ccc2sc(NC3=NCCN3)nc2c1`: the inhibition is 6.67% (inactive).
Under `CC1(C)CN=C(Nc2ccccc2C(F)(F)F)S1` stands 2.41% (inactive); under `CCCNC(=O)c1c(N)n(Cc2ccco2)c2nc3ccccc3nc12`, 19.9% (inactive).
Under `CC(C)OC(=O)c1c(N)n(Cc2ccco2)c2nc3ccccc3nc12` stands 26.7% (active); under `CCOC(=O)c1c(N)n(Cc2ccc(OC)cc2)c2nc3ccccc3nc12`, 13.6% (inactive).
Under `COCCOC(=O)c1c(N)n(Cc2ccccc2)c2nc3ccccc3nc12` stands 25% (active); under `CC(=NCCN1CCCCC1)c1c(O)n(Cc2ccccc2)c(=O)[nH]c1=O`, 11.5% (inactive).
In the case of `CC1(C)CN=C(Nc2nc3ccccc3s2)S1`, the inhibition is 26.9% (active).
As for `CCC(=NCc1ccco1)c1c(O)[nH]c(=O)[nH]c1=O`, the figure is 14.4% (inactive); as for `COC(=O)c1c(N)n(Cc2ccc(OC)cc2)c2nc3ccccc3nc12`, 13.7% (inactive).
As for `Cc1cccc(-n2c(-c3cccs3)nc3ccccc3c2=O)c1`, the figure is 4.14% (inactive).
As for `CC(C)CNC(=O)c1c(N)n(Cc2ccco2)c2nc3ccccc3nc12`, the figure is 13% (inactive); as for `Cc1ccc(-n2c(O)c(C=Nc3ccc(S(=O)(=O)N(C)C)cc3)c(=O)[nH]c2=O)cc1`, 13.7% (inactive).
For `CCC(=NCCc1c[nH]c2ccccc12)c1c(O)n(-c2ccc(C)cc2)c(=O)[nH]c1=O`, the inhibition was 1.85% (inactive).
Under `CC1CN=C(Nc2ccccc2)S1` (stereo not given) stands 4.63% (inactive); under `Cc1sc2nc(COC(=O)Cc3ccccc3)[nH]c(=O)c2c1C`, 13.2% (inactive).
As for `COCC(C)OC(=O)c1c(N)n(Cc2ccco2)c2nc3ccccc3nc12` (stereo not given), the figure is 17.3% (inactive); as for `c1ccc(C2=NP(N3CCOCC3)(N3CCOCC3)=NC(N3CCOCC3)=N2)cc1`, -3.04% (inactive); as for `O=C(C1CCC(=O)N1Cc1ccccc1Cl)N1CCC2(CC1)OCCO2` (stereo not given), 4.98% (inactive).
Under `Cc1ccc(S(=O)(=O)N2CCCCC2)cc1NC(=O)CN1CC=C(c2ccccc2)CC1` stands 5.04% (inactive).
As to `COc1cc2c(C(=O)N3CCN(C)CC3)c(C)n(C)c2cc1Br`, the inhibition was 0.34% (inactive).

The values are drawn from PubChem BioAssay AID1445 (SRMLSC, 2008).
